# Measurements reported in the supplement of paper PMC8728848.
# The full list was thinned out, with the strongest signals kept by preference.
# B1: DBA (Dolichos biflorus) (protein)
# chain: ANIQSFSFKNFNSPSFILQGDATVSSGKLQLTKVKENGFPLRFPSGRAFYSSPIQIYDKFTGAVASWATSFTVKISAPSKASFADGIAFALVPVGSEPRRNGGYLGVFDSDVYNNSAQTVAVEFDTLSNSGWDPSMKHIGIDVNSIKSIATVSWDLANGENAEILITYNAATSLLVVSLVHPSRRTSYILSERVDITNELPEYVGVGFSATTGLSEGYIETHDVLSWSFASRLPDDSTAEPLDLARYLVRNVL
# Legend:
# Assay in all cases: glycan array binding signal (z-score within array); higher = stronger binding
# Conditions in all cases: glycan notation: IUPAC condensed, linker removed
# [1] = molecular target: Fuc(a1-2)Gal(b1-3)GalNAc(a1-3)[Fuc(a1-2)]Gal(b1-4)Glc
# Summary of the method: (§1)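 The binding signal is a Z-score computed within each array and averaged over linkers. Arrays of the same protein sequence at different concentrations or buffers were also averaged together. Data originate from 3228 arrays in the Consortium for Functional Glycomics database, kept only where the protein sequence was available.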
# [2] = molecular target: Fuc(a1-2)Gal(b1-3)GlcNAc(b1-3)[Gal(b1-4)GlcNAc(b1-6)]Gal(b1-4)Glc
# Summary of the method: as §1
# [3] = molecular target: Fuc(a1-2)Gal(b1-3)GlcNAc(b1-3)[Neu5Ac(a2-6)Gal(b1-4)GlcNAc(b1-6)]Gal(b1-4)Glc
# Summary of the method: as §1
# [4] = molecular target: Fuc(a1-2)Gal(b1-3)[Fuc(a1-4)]GlcNAc
# Summary of the method: as §1
# Fuc(a1-2)Gal(b1-4)Glc6S = molecular target: Fuc(a1-2)Gal(b1-4)Glc6S
# Summary of the method: as §1
# [5] = molecular target: Fuc(a1-2)Gal(b1-4)[Fuc(a1-3)]GlcNAc(b1-3)GalNAc
# Summary of the method: as §1
# [6] = molecular target: Fuc(a1-2)Gal3S(b1-4)GlcNAc
# Summary of the method: as §1
# Fuc(a1-2)Gal6S(b1-4)Glc = molecular target: Fuc(a1-2)Gal6S(b1-4)Glc
# Summary of the method: as §1
# [7] = molecular target: Fuc(a1-2)[GalNAc(a1-3)]Gal
# Summary of the method: as §1
# [8] = molecular target: Fuc(a1-2)[GalNAc(a1-3)]Gal(b1-3)GlcNAc(b1-6)GalNAc
# Summary of the method: as §1
# [9] = molecular target: Fuc(a1-2)[GalNAc(a1-3)]Gal(b1-4)Glc
# Summary of the method: as §1
# [10] = molecular target: Fuc(a1-2)[GalNAc(a1-3)]Gal(b1-4)GlcNAc
# Summary of the method: as §1
# [11] = molecular target: Fuc(a1-2)[GalNAc(a1-3)]Gal(b1-4)[Fuc(a1-3)]GlcNAc(b1-3)GalNAc
# Summary of the method: as §1
# [12] = molecular target: Fuc(a1-3)[Gal(b1-4)]GlcNAc(b1-2)Man
# Summary of the method: as §1
# [13] = molecular target: Fuc(a1-3)[Gal(b1-4)]GlcNAc(b1-4)Gal(b1-4)[Fuc(a1-3)]GlcNAc
# Summary of the method: as §1
# [14] = molecular target: Fuc(a1-3)[Gal3S(b1-4)]GlcNAc6S
# Summary of the method: as §1
# Fuc(a1-4)GlcNAc = molecular target: Fuc(a1-4)GlcNAc
# Summary of the method: as §1
# Gal(a1-3)Gal(b1-3)GlcNAc = molecular target: Gal(a1-3)Gal(b1-3)GlcNAc
# Summary of the method: as §1
# Gal(a1-3)Gal(b1-4)Glc = molecular target: Gal(a1-3)Gal(b1-4)Glc
# Summary of the method: as §1
# [15] = molecular target: Gal(a1-4)Gal(b1-3)GlcNAc(b1-2)Man(a1-3)[Gal(a1-4)Gal(b1-3)GlcNAc(b1-2)Man(a1-6)]Man(b1-4)GlcNAc(b1-4)GlcNAc
# Summary of the method: as §1
# Gal(a1-4)GlcNAc = molecular target: Gal(a1-4)GlcNAc
# Summary of the method: as §1
# Gal(b1-2)Gal = molecular target: Gal(b1-2)Gal
# Summary of the method: as §1
# [16] = molecular target: Gal(b1-3)GlcNAc(b1-3)Gal(b1-4)GlcNAc(b1-3)Gal(b1-4)GlcNAc(b1-2)[Gal(b1-3)GlcNAc(b1-3)Gal(b1-4)GlcNAc(b1-3)Gal(b1-4)GlcNAc(b1-6)]Man(a1-6)[Gal(b1-3)GlcNAc(b1-3)Gal(b1-4)GlcNAc(b1-3)Gal(b1-4)GlcNAc(b1-2)Man(a1-3)]Man(b1-4)GlcNAc(b1-4)[Fuc(a1-6)]GlcNAc
# Summary of the method: as §1
# [17] = molecular target: Gal(b1-3)GlcNAc(b1-3)Gal(b1-4)[Fuc(a1-3)]GlcNAc(b1-6)[Gal(b1-3)GlcNAc(b1-3)]Gal(b1-4)Glc
# Summary of the method: as §1
# [18] = molecular target: Gal(b1-3)GlcNAc(b1-3)GalNAc
# Summary of the method: as §1
# [19] = molecular target: Gal(b1-4)GlcNAc(b1-3)Gal(b1-3)GlcNAc
# Summary of the method: as §1
# [20] = molecular target: Gal(b1-4)GlcNAc(b1-3)GalNAc
# Summary of the method: as §1
# [21] = molecular target: Gal(b1-4)GlcNAc(b1-6)[Gal(b1-3)]GalNAc
# Summary of the method: as §1
# GalNAc(a1-3)GalNAc = molecular target: GalNAc(a1-3)GalNAc
# Summary of the method: as §1
# [22] = molecular target: GalNAc(a1-3)GalNAc(a1-3)Gal(a1-4)Gal(b1-4)GlcNAc
# Summary of the method: as §1
# [23] = molecular target: GalNAc(a1-3)GalNAc(b1-3)Gal(a1-4)Gal(b1-4)Glc
# Summary of the method: as §1
# GalNAc(b1-4)GlcNAc6S = molecular target: GalNAc(b1-4)GlcNAc6S
# Summary of the method: as §1
# [24] = molecular target: GlcNAc(a1-4)Gal(b1-4)GalNAc
# Summary of the method: as §1
# [25] = molecular target: GlcNAc(a1-4)Gal(b1-4)GlcNAc(b1-3)Gal(b1-4)[Fuc(a1-3)]GlcNAc(b1-3)Gal(b1-4)[Fuc(a1-3)]GlcNAc
# Summary of the method: as §1
# [26] = molecular target: GlcNAc(b1-2)[GlcNAc(b1-4)]Man(a1-3)[GlcNAc(b1-4)][GlcNAc(b1-2)Man(a1-6)]Man(b1-4)GlcNAc(b1-4)GlcNAc
# Summary of the method: as §1
# [27] = molecular target: GlcNAc(b1-3)Gal(b1-4)GlcNAc(b1-3)Gal(b1-4)GlcNAc(b1-3)Gal(b1-4)GlcNAc(b1-3)Gal(b1-4)GlcNAc(b1-2)[GlcNAc(b1-3)Gal(b1-4)GlcNAc(b1-3)Gal(b1-4)GlcNAc(b1-3)Gal(b1-4)GlcNAc(b1-3)Gal(b1-4)GlcNAc(b1-6)]Man(a1-6)[GlcNAc(b1-3)Gal(b1-4)GlcNAc(b1-3)Gal(b1-4)GlcNAc(b1-3)Gal(b1-4)GlcNAc(b1-3)Gal(b1-4)GlcNAc(b1-2)Man(a1-3)]Man(b1-4)GlcNAc(b1-4)[Fuc(a1-6)]GlcNAc
# Summary of the method: as §1
# [28] = molecular target: GlcNAc(b1-3)Gal(b1-4)GlcNAc(b1-3)GalNAc
# Summary of the method: as §1
# GlcNAc(b1-3)GalNAc = molecular target: GlcNAc(b1-3)GalNAc
# Summary of the method: as §1
# [29] = molecular target: GlcNAc(b1-4)Gal(b1-4)GlcNAc
# Summary of the method: as §1
# Kdn(a2-3)Gal(b1-3)GlcNAc = molecular target: Kdn(a2-3)Gal(b1-3)GlcNAc
# Summary of the method: as §1
# [30] = molecular target: Man(a1-2)Man(a1-2)Man(a1-6)[Man(a1-3)]Man
# Summary of the method: as §1
# MurNAc(b1-4)GlcNAc = molecular target: MurNAc(b1-4)GlcNAc
# Summary of the method: as §1
# Neu5Ac(a2-3)GalNAc = molecular target: Neu5Ac(a2-3)GalNAc
# Summary of the method: as §1
# [31] = molecular target: Neu5Ac(a2-3)[GalNAc(b1-4)]Gal(b1-4)Glc
# Summary of the method: as §1
# [32] = molecular target: Neu5Ac(a2-3)[GalNAc(b1-4)]Gal(b1-4)GlcNAc
# Summary of the method: as §1
# [33] = molecular target: Neu5Ac(a2-6)Gal(b1-4)GlcNAc
# Summary of the method: as §1
# [34] = molecular target: Neu5Ac(a2-6)Gal(b1-4)GlcNAc(b1-2)Man
# Summary of the method: as §1
# [35] = molecular target: Neu5Ac(a2-6)Gal(b1-4)GlcNAc(b1-2)Man(a1-3)Man(b1-4)GlcNAc(b1-4)GlcNAc
# Summary of the method: as §1
# [36] = molecular target: Neu5Ac(a2-6)Gal(b1-4)GlcNAc(b1-2)Man(a1-6)[Gal(b1-4)GlcNAc(b1-2)Man(a1-3)]Man(b1-4)GlcNAc(b1-4)GlcNAc
# Summary of the method: as §1
# [37] = molecular target: Neu5Ac(a2-6)Gal(b1-4)GlcNAc6S
# Summary of the method: as §1
# [38] = molecular target: Neu5Ac(a2-8)Neu5Ac(a2-3)[Gal(b1-3)GalNAc(b1-4)]Gal(b1-4)Glc
# Summary of the method: as §1
# [39] = molecular target: Neu5Ac(a2-8)Neu5Ac(a2-8)Neu5Ac(a2-8)Neu5Ac(a2-3)[GalNAc(b1-4)]Gal(b1-4)Glc
# Summary of the method: as §1
binder,measurement,setting,value
B1,glycan array binding signal (z-score),[1],-0.133
same,glycan array binding signal (z-score),[2],-0.099
same,glycan array binding signal (z-score),[3],-0.152
same,glycan array binding signal (z-score),[4],-0.142
same,glycan array binding signal (z-score),Fuc(a1-2)Gal(b1-4)Glc6S,-0.09
same,glycan array binding signal (z-score),[5],0.449
same,glycan array binding signal (z-score),[6],-0.041
same,glycan array binding signal (z-score),Fuc(a1-2)Gal6S(b1-4)Glc,0.346
same,glycan array binding signal (z-score),[7],0.024
same,glycan array binding signal (z-score),[8],-0.113
same,glycan array binding signal (z-score),[9],0.577
same,glycan array binding signal (z-score),[10],0.575
same,glycan array binding signal (z-score),[11],0.333
same,glycan array binding signal (z-score),[12],-0.116
same,glycan array binding signal (z-score),[13],-0.19
same,glycan array binding signal (z-score),[14],-0.015
same,glycan array binding signal (z-score),Fuc(a1-4)GlcNAc,-0.115
same,glycan array binding signal (z-score),Gal(a1-3)Gal(b1-3)GlcNAc,-0.124
same,glycan array binding signal (z-score),Gal(a1-3)Gal(b1-4)Glc,-0.119
same,glycan array binding signal (z-score),[15],-0.059
same,glycan array binding signal (z-score),Gal(a1-4)GlcNAc,-0.126
same,glycan array binding signal (z-score),Gal(b1-2)Gal,-0.113
same,glycan array binding signal (z-score),[16],0.071
same,glycan array binding signal (z-score),[17],-0.1
same,glycan array binding signal (z-score),[18],-0.126
same,glycan array binding signal (z-score),[19],-0.125
same,glycan array binding signal (z-score),[20],-0.144
same,glycan array binding signal (z-score),[21],-0.121
same,glycan array binding signal (z-score),GalNAc(a1-3)GalNAc,12.1
same,glycan array binding signal (z-score),[22],12.5
same,glycan array binding signal (z-score),[23],13.4
same,glycan array binding signal (z-score),GalNAc(b1-4)GlcNAc6S,1.8
same,glycan array binding signal (z-score),[24],-0.085
same,glycan array binding signal (z-score),[25],-0.007
same,glycan array binding signal (z-score),[26],-0.133
same,glycan array binding signal (z-score),[27],-0.1
same,glycan array binding signal (z-score),[28],-0.139
same,glycan array binding signal (z-score),GlcNAc(b1-3)GalNAc,-0.101
same,glycan array binding signal (z-score),[29],-0.16
same,glycan array binding signal (z-score),Kdn(a2-3)Gal(b1-3)GlcNAc,-0.169
same,glycan array binding signal (z-score),[30],-0.081
same,glycan array binding signal (z-score),MurNAc(b1-4)GlcNAc,-0.119
same,glycan array binding signal (z-score),Neu5Ac(a2-3)GalNAc,-0.165
same,glycan array binding signal (z-score),[31],4.19
same,glycan array binding signal (z-score),[32],3.09
same,glycan array binding signal (z-score),[33],-0.103
same,glycan array binding signal (z-score),[34],-0.127
same,glycan array binding signal (z-score),[35],-0.098
same,glycan array binding signal (z-score),[36],-0.144
same,glycan array binding signal (z-score),[37],-0.118
same,glycan array binding signal (z-score),[38],-0.124
same,glycan array binding signal (z-score),[39],-0.104
